# Measured values taken from ChEMBL document CHEMBL3988442, “University of Dundee, Small-Polar-MMV Screening Library” (2021).
# Out of some 69,000 compounds screened, about 950 (1.4%) showed an effect of 50% or more. Only a selection was taken, and strong results are over-represented in it overall.
# Tested on: Mycobacterium tuberculosis
# Experiment: Cornell M. t heat shock assay; also: in the data most compounds retested in dose-response had high values
# Type: functional, organism-based
# Parameters: dose or concentration left out as unconfirmed
row,Structure (SMILES),Percent Effect [%]
1,O=C(NCc1ccccn1)[C@@]12CCO[C@@H]1CCN(C1CCCC1)C2.O=C(O)C(F)(F)F.O=C(O)C(F)(F)F,40.27
2,c1ccc(CCN2CCCC2c2cccc(Nc3nccs3)n2)cc1 (stereo unspecified),104.9
3,Cl.c1cncc(CNc2cncc(C3CCCN3)n2)c1 (stereo unspecified),-18.35
4,O=CO.c1nc(CN2CCCC(Cc3ccc(NC4CCCC4)nn3)C2)c[nH]1 (stereo unspecified),20.05
5,Cc1ccc(-c2nc(CN3CCn4c(nnc4C4CC4)C3)cs2)o1,171.6
6,CC(C)Cc1cc(C(=O)NCC2CCCN(Cc3ccco3)C2)on1 (stereo unspecified),16.01
7,Cc1nc2c(c(NCc3nc4ccccc4s3)n1)CCNCC2,105.4
8,O=C(O)C(F)(F)F.O=C(O)C(F)(F)F.O=S(=O)(c1cccnc1)N1C[C@H]2CCC[C@@]2(COc2ccccn2)C1,-13.75
9,CCc1ccc(CN(C)Cc2nc(-c3cnccn3)no2)nc1,20.61
10,Cc1ccc(CN2CC[C@@H]3O[C@@H](C(=O)N4CCN(C)CC4)C[C@@H]32)cc1.O=C(O)C(F)(F)F.O=C(O)C(F)(F)F,25.47
11,CCN(CC)C(=O)CCCNC(=O)c1csc(NC2CC2)n1,-1.337
12,CC[C@]12CN3C[C@](CC)(CN(C1)C3c1[nH]c(=O)[nH]c(=O)c1C)C2=O (stereo partly specified),72.7
13,Fc1ccc(CN2CC[C@H]3O[C@@H](COCC4CCOCC4)CC[C@H]32)cc1.O=C(O)C(F)(F)F,-16.61
14,O=C(Cc1ccccc1F)N1C[C@@H]2COC[C@]2(COc2cccnc2)C1.O=C(O)C(F)(F)F,-4.707
15,Nc1nc(CN2CCCC2Cn2cncn2)nc2ccccc12 (stereo unspecified),-4.506
16,CCCOCC(=O)N1CCCN(Cc2csc(CC)n2)CC1,22.03
17,COCCCNC(=O)Cn1c(-c2cccc(Cl)c2)nc(C)cc1=O,10.79
18,Cl.O=c1c2sccc2nc2n1CCN(Cc1ccsc1)CC2,-19.75
19,CNC(=O)[C@H]1C[C@@H]2CN(C(=O)Nc3ccccc3)C[C@H]1O2,-29.03
20,Cc1cnn(CC2CCCN2CC(=O)Nc2cc(C)nn2C)c1 (stereo unspecified),19.4
21,CC(C)Cn1cc(C(=O)NC2CCS(=O)(=O)C2)c2ccccc2c1=O (stereo unspecified),1.323
22,O=C(NCCN1CCOCC1)c1ccn(-c2ccc3ccccn23)n1.O=C(O)C(F)(F)F,-22.38
23,Cc1ccc(-c2nc(CN3CC(n4nc(C)cc4C)C3)no2)cc1,24.47
24,O=C(c1c[nH]c(=O)c(Cl)c1)N1C[C@@H]2CC[C@H](C1)N(CC1CCC1)C2,-23.49

row,Structure (SMILES),Percent Effect [%]
1,O=C(O)C(F)(F)F.O=C1Nc2ccccc2C12CCN(c1nccs1)CC2,-0.7259
2,Cc1cnn(CC(C)NCc2csc(-c3ccco3)n2)c1 (stereo unspecified),29.87
3,CN1CC(=O)N(c2ccsc2)CC12CCN(Cc1cnn(C)c1)C2.O=C(O)C(F)(F)F.O=C(O)C(F)(F)F (stereo unspecified),-44.55
4,O=C(c1cc(COc2ccc3c(c2)OCO3)[nH]n1)N1CCCC1,27.84
5,Cc1cnn(CCNCc2csc(C)n2)c1,4.294
6,Cc1ccc(CN2C[C@H]3C[C@H](C(=O)Nc4cccnc4)[C@@H](C2)O3)cc1,0.4433
7,CCn1ncc2c1C(COC)N(C(=O)c1cscn1)CC2.O=C(O)C(F)(F)F (stereo unspecified),-5.863
8,O=C(O)Cn1ccc(=O)c2ccc(Cl)cc21,-0.616
9,CCCC(O)CN1CCC(=O)N(CC2CC2)Cc2cc3c(cc21)OCO3 (stereo unspecified),15.68
10,O=C(CN1CCN(c2ccc3nncn3n2)CC1)NC1CCCC1,59.84
11,CC(C1CCN(Cc2cccc(OC(F)F)c2)CC1)N1CCOCC1 (stereo unspecified),1.128
12,c1ccc(Cc2nc(CNCCn3cccn3)cs2)cc1,96.34
13,COCCC(=O)N1C[C@H]2CN(Cc3cccc(C)n3)C(=O)[C@H]2C1.O=C(O)C(F)(F)F,-12.42
14,CCc1cnc(N)nc1NC(C)c1ccc(C)c(C)c1 (stereo unspecified),51.29
15,CCS(=O)(=O)NC[C@]12COC[C@H]1CN(Cc1cccc(OC)c1)C2.O=C(O)C(F)(F)F,-11.48
16,Cc1ccccc1CN1C[C@@H]2COC[C@]2(CNC(=O)C2CCC2)C1.O=C(O)C(F)(F)F,17.62
17,COc1ccc(-c2nc(CN3CCCC(OC)C3)c(C)o2)c(F)c1 (stereo unspecified),93.73
18,O=C(CCN1CCN(c2ccc3nncn3n2)CC1)NC1CCCC1,-7.134
19,O=C([C@@H]1CCCO1)N1CCOCC2(CCN(Cc3cccnc3)C2)C1 (stereo partly specified),51.35
20,O=C(NCCC1=CCCCC1)c1cc(-c2ccc(O)cc2)n[nH]1,57.62
21,CC(=O)N1CCN(C(=O)Cc2cnc(-c3c(Cl)cccc3Cl)s2)CC1,3.544
22,O=C(NCc1ccccn1)[C@@]12CCO[C@@H]1CCN(c1ncccn1)C2,92.45
23,O=C(CCC1CCCO1)NCCCC(=O)Nc1ccc(Cl)cc1 (stereo unspecified),104.2
24,C1CC(CN2CCc3c(nnn3CC3CC3)C2COCC2CC2)C1.O=C(O)C(F)(F)F (stereo unspecified),-20.7

row,Structure (SMILES),Percent Effect [%]
1,c1ccc2nc(N3CCOC(Cn4cncn4)C3)cnc2c1 (stereo unspecified),-13.9
2,O=C(CCC1CCCC1)N1CCC(c2cc3ncccc3c(O)n2)CC1,59.08
3,c1coc(-c2nc3c(c(NCc4n[nH]c5c4CCC5)n2)CCNCC3)c1,-50.31
4,O=C(N1CCCO1)[C@@]12CCO[C@@H]1CCN(Cc1ccc(F)cc1)C2.O=C(O)C(F)(F)F,-15.72
5,O=C(NCCNc1ncccn1)C1CCN(C(=O)NC2CC2)CC1,12.93
6,CC(Nc1nc(-c2ccncc2)nc2c1CCNC2)c1ccccc1 (stereo unspecified),18.8
7,CC[C@H]1CN2CC[C@H]1C[C@@H]2CNCc1ccc(N(C)C)cc1,1.41
8,OC1(CN2CCCC2)CCCN(Cc2c[nH]c(CC3CCCC3)n2)C1 (stereo unspecified),109.3
9,O=C(O)C(F)(F)F.O=C(O)C(F)(F)F.c1ccc(N2CCC3(COCCN(c4ncccn4)C3)C2)nc1 (stereo unspecified),3.163
10,CCC1=N[C@@]2(CC[C@@H]3CN(Cc4ccccc4C)C[C@@H]32)C(=O)N1C.O=C(O)C(F)(F)F,-3.912
11,Cc1cc(C)n(CC2CCCN2Cc2nc(N)c3ccccc3n2)n1 (stereo unspecified),96.02
12,CCC(=O)N1CCC(c2cncc(Oc3cccnc3)n2)CC1,-19.43
13,Cc1cccc2c1OCCCC2NCc1nccn1Cc1ccccc1 (stereo unspecified),104.4
14,Cc1cnc(CN(C)C2CCN(Cc3nc4ccccc4o3)C2)o1 (stereo unspecified),-16.63
15,CN(C)[C@@H]1CN(C(=O)Cc2ccsc2)[C@@H]2CCCO[C@H]12.O=C(O)C(F)(F)F,1.941
16,Clc1ccc2cccnc2c1CN1CCCC1Cn1cncn1 (stereo unspecified),52.22
17,Cc1cc(C(=O)N2CCC3(CC2)CN(CCN(C)C)C(=O)O3)nc(C)n1,14.38
18,CCC1=N[C@@]2(CC[C@@H]3CN(Cc4ccc(Cl)cc4)C[C@@H]32)C(=O)N1.O=C(O)C(F)(F)F,4.216
19,O=C(O)c1cc(-c2ccn(CC3CC3)n2)n2ccccc12,-0.3144
20,CC(=O)Nc1nc(C(=O)NC(C)c2ccc(F)cc2)cs1 (stereo unspecified),8.426
21,O=C(O)C(F)(F)F.O=C(c1cccc(O)c1)N1CCC2(CCN2c2ncccn2)C1 (stereo unspecified),1.113
22,c1csc(-c2nc(CNCCn3cccn3)cs2)c1,10.7
23,CN(C)S(=O)(=O)N1CCN(c2ccnc(N3CCCCC3)n2)CC1,-3.243
24,O=C(CCN1CCCN(c2nccs2)CC1)Nc1ccccc1,-8.927

row,Structure (SMILES),Percent Effect [%]
1,CCC1(O)CCCN(c2ncnc3c2c(C)nn3C)C1 (stereo unspecified),10.34
2,COCC(=O)N1CCn2c(COc3cccnc3)cnc2C1C.O=C(O)C(F)(F)F (stereo unspecified),5.093
3,Cc1cn2c(n1)C(CNCc1ccc(C)s1)CCC2 (stereo unspecified),-22.18
4,Cc1cnn(CC2CN(c3cnc4ccccc4n3)CCO2)c1 (stereo unspecified),103.1
5,CS(=O)(=O)NC1CCN(C(=O)c2cc3ccccc3s2)C1 (stereo unspecified),0.7353
6,CC(C)(C)c1nnc(CNc2c(F)cccc2-n2cccn2)o1,0.6342
7,Cc1cc(C)cc(Nc2nc(C)cc(=O)n2CC(=O)NC(C)C)c1,5.735
8,COC(=O)CCC(=O)N1CCCC2(CCCN2Cc2cccc(F)c2)C1.O=C(O)C(F)(F)F (stereo unspecified),3.912
9,CC(C)NC(=O)[C@H]1C[C@@H]2CN(C(=O)NCCc3ccccc3)C[C@H]1O2,-3.811
10,CC(C)n1ccnc1CN1CCCN(C(=O)CC2CCCO2)CC1 (stereo unspecified),-7.243
11,Cl.Cl.c1ccc(COC[C@@H]2CCC[C@@]23CNCCO3)nc1,33.86
12,Cc1ccc(N2CCCC3(COCCN(c4ccccn4)C3)C2)nn1.O=C(O)C(F)(F)F (stereo unspecified),-19.77
13,c1cnnc(N2CCCC2CNCc2nc(-c3ccco3)no2)c1 (stereo unspecified),13.72
14,O=C(O)C(F)(F)F.O=C1CC(c2cccnc2)C2(CCN(S(=O)(=O)C3CC3)CC2)N1 (stereo unspecified),-6.88
15,Cn1ncc2c(NCCn3cccc3)nc(C3CCCC3)nc21,-24.81
16,CCN1CCOCC12CCN(C(=O)C1CCCC1)CC2.O=C(O)C(F)(F)F,-1.07
17,CCc1noc(CS(=O)(=O)Cc2ccccc2Cl)n1,95.51
18,O=C(O)C(F)(F)F.O=C(O)C(F)(F)F.O=C(c1cccnc1)N1CCC2(CC1)COC(COc1ccccn1)C2 (stereo unspecified),-16.52
19,Cc1ccc(CN2CCC3(CC2)C(c2ccccc2)CC(=O)N3C)o1.O=C(O)C(F)(F)F (stereo unspecified),26.84
20,Cc1nnc(N2CCCC3(CN(Cc4ccc(F)cc4)CCO3)C2)o1.O=C(O)C(F)(F)F (stereo unspecified),-29.82
21,Cc1ccc(CN2Cc3ccccc3O[C@]3(CC[C@H](CO)CC3)C2)s1.Cl,-7.456
22,O=C(CC1CC1)N1CC[C@H]2[C@@H]1CCC(=O)N2c1cccnc1.O=C(O)C(F)(F)F,-6.311
23,CNC(=O)C1Cn2ccnc2C2(CCN(Cc3ccncc3)CC2)O1.O=C(O)C(F)(F)F.O=C(O)C(F)(F)F.O=C(O)C(F)(F)F (stereo unspecified),-2.036
24,O=C1OC2(CCN(C(=O)C3NCCc4[nH]cnc43)CC2)c2ccccc21 (stereo unspecified),26.76
